Experimental data taken from PubChem BioAssay (NCATS).
Results filed as inconclusive are left out. Calls of active or inactive are those of the source. Calls come from the whole dose curve; as a rule, active = well fitted curve in the direction sought with a large enough effect; inconclusive = small, poorly fitted or top-dose-only effect, or another doubt; inactive = no such curve, though single readings can be large; an effect the other way counts as inactive or inconclusive.

What was measured:
[1] = target: Lysine-specific demethylase 5B (Homo sapiens) (UniProt Q9UGL1); assay: Optimization screen for KDM5B Histone Demethylases FDH coupled qHTS against the LOPAC library (AID 1347166); note: 0% is about no effect
Sequence of Lysine-specific demethylase 5B (Homo sapiens) (Q9UGL1 whole entry, looked up): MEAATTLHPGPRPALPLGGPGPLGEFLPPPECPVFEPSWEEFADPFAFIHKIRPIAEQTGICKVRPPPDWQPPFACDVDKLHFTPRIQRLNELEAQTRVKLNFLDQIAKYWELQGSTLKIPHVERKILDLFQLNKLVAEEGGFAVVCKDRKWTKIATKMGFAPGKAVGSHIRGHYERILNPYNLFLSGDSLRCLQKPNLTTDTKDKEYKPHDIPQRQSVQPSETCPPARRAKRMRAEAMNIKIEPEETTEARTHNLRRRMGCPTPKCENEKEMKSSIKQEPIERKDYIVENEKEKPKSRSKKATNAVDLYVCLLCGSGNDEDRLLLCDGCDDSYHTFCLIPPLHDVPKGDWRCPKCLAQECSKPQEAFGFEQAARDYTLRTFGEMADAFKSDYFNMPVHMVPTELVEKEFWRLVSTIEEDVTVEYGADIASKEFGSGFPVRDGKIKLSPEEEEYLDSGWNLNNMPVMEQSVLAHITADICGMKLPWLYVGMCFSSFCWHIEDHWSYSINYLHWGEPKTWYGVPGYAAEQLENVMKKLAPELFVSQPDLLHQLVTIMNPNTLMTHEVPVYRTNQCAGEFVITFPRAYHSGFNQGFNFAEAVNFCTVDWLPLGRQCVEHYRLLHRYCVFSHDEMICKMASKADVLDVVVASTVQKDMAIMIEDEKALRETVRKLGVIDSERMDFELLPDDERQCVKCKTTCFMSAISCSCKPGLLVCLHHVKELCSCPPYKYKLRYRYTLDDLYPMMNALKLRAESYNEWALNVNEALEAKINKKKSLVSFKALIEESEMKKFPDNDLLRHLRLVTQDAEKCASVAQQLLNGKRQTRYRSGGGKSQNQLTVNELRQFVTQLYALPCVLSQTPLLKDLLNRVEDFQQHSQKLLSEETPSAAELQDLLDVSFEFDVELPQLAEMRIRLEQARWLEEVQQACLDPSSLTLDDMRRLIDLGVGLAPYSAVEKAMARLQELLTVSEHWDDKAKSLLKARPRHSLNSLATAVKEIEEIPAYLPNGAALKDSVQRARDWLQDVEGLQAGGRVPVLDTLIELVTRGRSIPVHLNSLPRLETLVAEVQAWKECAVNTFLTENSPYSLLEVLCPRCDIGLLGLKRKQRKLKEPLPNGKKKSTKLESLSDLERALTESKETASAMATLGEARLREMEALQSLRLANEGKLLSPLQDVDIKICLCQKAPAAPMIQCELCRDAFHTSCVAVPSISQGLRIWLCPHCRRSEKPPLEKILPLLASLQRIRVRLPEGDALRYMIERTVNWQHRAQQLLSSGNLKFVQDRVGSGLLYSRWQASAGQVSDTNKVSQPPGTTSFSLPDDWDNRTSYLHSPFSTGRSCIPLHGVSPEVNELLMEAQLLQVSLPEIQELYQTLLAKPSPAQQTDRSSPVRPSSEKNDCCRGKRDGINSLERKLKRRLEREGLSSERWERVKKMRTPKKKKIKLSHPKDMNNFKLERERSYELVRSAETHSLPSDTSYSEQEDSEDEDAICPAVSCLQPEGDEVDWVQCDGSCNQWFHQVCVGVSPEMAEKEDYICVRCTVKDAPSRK
How it was run: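 KDM5BDeltaAP (200nM final) preincubated 10 min with compound, then 12.5uM H3K4Me3, 25uM a-ketoglutarate, ascorbate, Fe(II), NAD+ and FDH added; 50mM HEPES pH 7.5, 0.01% Tween-20. NADH fluorescence (340/450 nm) change over 30 min, room temperature.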

[2] = qHTS to identify inhibitors of the type 1 interferon - major histocompatibility complex class I in skeletal muscle: primary screen against the NCATS LOPAC collection (AID 1347405);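 note: lytic HiBiT luminescence reporting HLA-B protein level; % is set by controls: 0 for no effect and ±100 for the full control effect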
How it was run: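 Luminescence from HiBiT fused to endogenous HLA-B in CRISPR-engineered human myoblasts served as the read-out. Cells received 4.0 ng/ml IFN-beta plus compound (seven concentrations, 1:4.3 steps, highest 46 uM final) for 24 hrs before lytic detection.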

[3] = qHTS to identify inhibitors of the type 1 interferon - major histocompatibility complex class I in skeletal muscle: primary screen against the NCATS Pharmaceutical Collection (AID 1347407);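 note: luminescence of HiBiT knocked into endogenous HLA-B as interferon-induced MHC class I level; % is set by controls: 0 for no effect and ±100 for the full control effect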
How it was run: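 Cells were seeded with 4 ng/ml IFN-beta, incubated 1 h, then dosed with compounds over eight 1:5 steps up to 46 uM final. After 24 h at 37 C, HiBiT lytic reagent was added and luminescence read after 10 min lysis in the dark.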

[4] = qHTS for inhibitors of adenylyl cyclases using a fission yeast platform: a pilot screen against the NCATS LOPAC library (AID 1347410);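 note: plate controls were DMSO vehicle for no effect and DPI positive control for full effect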
How it was run: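 Growth medium went into the plates first, then compounds were pinned (final up to 57 µM), then CHP2027 yeast were added. Plates were incubated overnight (18 h) at 30C in the dark, and GFP was measured by laser scanning cytometry.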

[5] = target: Protein phosphatase 1D (Homo sapiens) (UniProt O15297); assay: RapidFire Mass Spectrometry qHTS Assay for Modulators of WT P53-Induced Phosphatase 1 (WIP1) (AID 1347424);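 note: amount of dephosphorylated VEPPL-S-QETFS peptide product formed by WIP1; series mostly up to about 63 µM; plate controls were DMSO wells for no effect and GSK830371 inhibitor control at 10 µM for full effect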
Sequence of Protein phosphatase 1D (Homo sapiens) (O15297 whole entry, looked up): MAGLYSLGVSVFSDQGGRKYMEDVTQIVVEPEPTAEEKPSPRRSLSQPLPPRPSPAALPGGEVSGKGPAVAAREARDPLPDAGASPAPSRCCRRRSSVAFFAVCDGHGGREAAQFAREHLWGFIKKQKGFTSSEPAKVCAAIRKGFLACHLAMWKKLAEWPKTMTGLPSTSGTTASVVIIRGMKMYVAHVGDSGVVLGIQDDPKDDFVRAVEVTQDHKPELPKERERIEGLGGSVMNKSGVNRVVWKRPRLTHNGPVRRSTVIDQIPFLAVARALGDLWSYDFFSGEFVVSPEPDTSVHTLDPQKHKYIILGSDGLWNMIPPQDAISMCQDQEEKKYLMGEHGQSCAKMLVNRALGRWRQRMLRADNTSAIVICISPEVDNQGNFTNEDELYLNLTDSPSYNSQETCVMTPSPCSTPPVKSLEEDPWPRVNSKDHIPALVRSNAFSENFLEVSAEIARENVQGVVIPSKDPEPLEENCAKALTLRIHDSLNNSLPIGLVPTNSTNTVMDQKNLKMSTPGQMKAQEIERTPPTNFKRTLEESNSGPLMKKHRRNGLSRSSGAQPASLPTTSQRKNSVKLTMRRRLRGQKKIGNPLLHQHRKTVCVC
How it was run: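 10 nM WIP1 preincubated with compounds 1 hr at room temperature in pH 7.5 Tris buffer with 30 mM MgCl2, 1 mM TCEP; 2 uM VEPPL-pS-QETFS phosphopeptide for 5 min, formic acid quench; dephosphorylated product quantified by RapidFire MS against labelled standard.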

[6] = target: Protein phosphatase 1D (Homo sapiens) (UniProt O15297); assay: Rhodamine-PBP qHTS Assay for Modulators of WT P53-Induced Phosphatase 1 (WIP1) (AID 1347425); note: % of control where 0% means no effect
How it was run: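 Steps: enzyme with Rh-PBP sensor and compounds, room-temperature incubation of 1 hr, baseline read, addition of VEPPL-pS-QETFS (10 uM final), kinetic fluorescence reads at 525/598 nm. Activity equals final minus baseline signal.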

[7] = Validation qHTS assay for inhibitors of Activation Induced Cytidine Deaminase (AID): UDG Counterscreen signal (AID 1347427); note: 0% is about no effect
How it was run: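 Counterscreen read of UDG activity (2 U/mL, 4/3x) in the FRET deamination format with AID (1 uM, 4/3x), DJC20/DJC23 substrates (250 nM, 4x), 4 h at room temperature. NaOH stop, fluorescence at 560 ex/665 em.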

[8] = target: Single-stranded DNA cytosine deaminase (Homo sapiens) (UniProt Q9GZX7); assay: Validation qHTS assay for inhibitors of Activation Induced Cytidine Deaminase (AID): AID signal (AID 1347429); note: % is set by controls: 0 for no effect and ±100 for the full control effect
Sequence of Single-stranded DNA cytosine deaminase (Homo sapiens) (Q9GZX7 whole entry, looked up): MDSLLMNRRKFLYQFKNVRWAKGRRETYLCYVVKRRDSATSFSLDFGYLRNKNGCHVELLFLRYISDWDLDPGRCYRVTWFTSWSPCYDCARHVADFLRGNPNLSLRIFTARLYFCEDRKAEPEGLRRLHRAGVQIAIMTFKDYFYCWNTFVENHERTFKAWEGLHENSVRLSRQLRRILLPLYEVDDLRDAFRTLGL
How it was run: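 Fluorescence at 540 nm excitation and 590 nm emission reports ssDNA cytosine deamination by AID, with UDG in the same well. Compound-treated reactions ran 4 hr at room temperature with DJC20/DJC23 substrate, followed by 30 min NaOH treatment.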

[9] = Primary qHTS for inhibitors of La Crosse Virus (LACV) - induced cell death in SH-SY5Y cells (AID 1508616);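 note: top concentration of the series differs between compounds; 0% = infected DMSO wells and 100% = uninfected DMSO wells; higher means more rescue of cells from virus-induced death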
How it was run: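 Protection against LACV-induced cell death is scored in SH-SY5Y cells exposed to compounds and virus (0.01 MOI) for 6 days. Data normalized to virus-infected DMSO wells and virus-free DMSO wells.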

[10] = target: Calcium and integrin-binding protein 1 (Homo sapiens) (UniProt Q99828); assay: Primary qHTS for Identification of Calcium Integrin Binding Protein 1 (CIB1) Competitor (AID 1508620);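 note: GST tagged CIB1 binding a fluorescein labelled alphaIIb integrin peptide tracer; top concentration of the series differs between compounds; % is set by controls: 0 for no effect and ±100 for the full control effect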
Sequence of Calcium and integrin-binding protein 1 (Homo sapiens) (Q99828 whole entry, looked up): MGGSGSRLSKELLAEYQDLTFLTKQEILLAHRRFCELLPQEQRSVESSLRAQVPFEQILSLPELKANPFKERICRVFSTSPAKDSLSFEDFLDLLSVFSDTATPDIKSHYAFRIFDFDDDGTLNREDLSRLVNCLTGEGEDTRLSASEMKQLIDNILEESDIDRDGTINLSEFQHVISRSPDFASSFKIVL
How it was run: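 Fluorescence polarization competition: GST-tagged CIB1 (1 uM final) preincubated with compound 15 min at room temperature, then FITC-labelled alphaIIb peptide (100 nM final) added. After 15 min at room temperature, polarization read at Ex 480/Em 540.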

[11] = target: Calcium and integrin-binding protein 1 (Homo sapiens) (UniProt Q99828); assay: Validation qHTS for Identification of Calcium Integrin Binding protein 1 (CIB1) Competitor (AID 1508618); note: % is set by controls: 0 for no effect and ±100 for the full control effect
How it was run: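 In this qHTS validation, the LOPAC set (up to 114 uM) was tested for blocking CIB1 binding to a fluorescein-tagged alphaIIb peptide, with FP detection at 480/540 nm.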

[12] = Confirmatory qHTS for small molecule stabilizers of the endoplasmic reticulum resident proteome: Secreted ER Calcium Modulated Protein (SERCaMP) assay (AID 1508628); note: series mostly up to about 76 µM; % is set by controls: 0 for no effect and ±100 for the full control effect; nearly all actives have a fitted effect of over 40% in size
How it was run: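 SH-SY5Y cells stably expressing GLuc-SERCaMP, treated 16 h with compound (primary 1.53, 7.67, 38.3 uM; confirmation 11 concentrations, up to 76.6 uM), then 100 nM thapsigargin for 4 h. Secreted Gaussia luciferase in medium read by coelenterazine luminescence.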

Cc1nc2c([nH]1)c(=O)n(C)c(=O)n2Cc1ccco1
inactive: Potency [1] | Potency [2] | Potency [3] | outcome [4] | Potency [5] | outcome [6] | outcome [7] | Potency [8] | Potency [9] | Potency [10]

CN1CCN(C2=Nc3ccccc3Oc3ccc(Cl)cc32)CC1
inactive: Potency [1] | Potency [2] | Potency [3] | outcome [4] | Potency [5] | outcome [6] | outcome [7] | Potency [8] | Potency [9] | Potency [10]

O=C(O)CN(CCOCCOCCN(CC(=O)O)CC(=O)O)CC(=O)O
inactive: Potency [1] | Potency [2] | activity change, negative = inhibition [3] 1.04% [at 0.727 µM] | outcome [4] | activity change, negative = inhibition [5] 15.2% [at 0.505 µM] | activity change, negative = inhibition [6] -3.01% [at 0.575 µM] | outcome [7] | Potency [8] | Potency [9] | activity change, negative = inhibition [10] 0.103% [at 1.07 µM]

Cc1cccc(C)c1NC(=O)C(C)N (stereo not drawn)
inactive: Potency [1] | Potency [2] | Potency [3] | outcome [4] | Potency [5] | outcome [6] | outcome [7] | Potency [8] | Potency [9] | Potency [10]

COc1ccc2c(c1OC)C(=O)O[C@@H]2[C@H]1c2c(cc3c(c2OC)OCO3)CCN1C
inactive: Potency [1] | Potency [2] | Potency [3] | outcome [4] | Potency [5] | outcome [6] | outcome [7] | Potency [8] | Potency [9] | Potency [10]

CN(C)CC/C=C1\c2ccccc2COc2ccccc21
inactive: Potency [1] | Potency [2] | Potency [3] | outcome [4] | Potency [5] | outcome [6] | outcome [7] | Potency [8] | Potency [9] | Potency [10]

CCCNC(C)C(=O)Nc1ccccc1C (stereo not drawn)
inactive: Potency [1] | Potency [2] | Potency [3] | outcome [4] | Potency [5] | outcome [6] | outcome [7] | Potency [8] | Potency [9] | outcome [11] | Potency [10]

CC(=O)Oc1cc(C(C)C)c(OCCN(C)C)cc1C
inactive: Potency [1] | Potency [2] | Potency [3] | outcome [4] | Potency [5] | outcome [7] | Potency [8] | Potency [9]

O=c1[nH]c(=O)n([C@H]2C[C@H](O)[C@@H](CO)O2)cc1Br
inactive: Potency [1] | Potency [2] | Potency [3] | outcome [4] | Potency [5] | outcome [7] | Potency [8] | Potency [9] | Potency [10]

CC(N=C(NC#N)Nc1ccncc1)C(C)(C)C (stereo not drawn)
inactive: Potency [1] | Potency [2] | Potency [3] | outcome [4] | Potency [5] | outcome [7] | Potency [8] | Potency [9] | Potency [10]

Cc1ccc(S(=O)(=O)NC(=O)NN2CCCCCC2)cc1
inactive: Potency [1] | Potency [2] | Potency [3] | outcome [4] | Potency [5] | outcome [7] | Potency [8] | Potency [9] | outcome [11] | Potency [10]

O=C(CCCN1CCC(O)(c2cccc(C(F)(F)F)c2)CC1)c1ccc(F)cc1
inactive: Potency [1] | Potency [2] | Potency [3] | outcome [4] | Potency [5] | outcome [7] | Potency [8] | Potency [9] | outcome [11] | Potency [10]

CC1=NS(=O)(=O)c2cc(Cl)ccc2N1
inactive: Potency [1] | Potency [2] | Potency [3] | outcome [4] | Potency [5] | outcome [7] | Potency [8] | Potency [9] | outcome [11] | Potency [10]

O=C(O)CN(CCN(CC(=O)O)CC(=O)O)CCN(CC(=O)O)CC(=O)O
inactive: Potency [1] | Potency [2] | Potency [3] | outcome [4] | Potency [5] | outcome [7] | Potency [8] | Potency [9] | Potency [10] | Potency [12]

C[C@]12CCC(=O)C=C1CC[C@@H]1[C@@H]2CC[C@@]2(C)[C@H]1CC[C@]2(O)C(=O)CO
inactive: Potency [1] | Potency [2] | Potency [3] | outcome [4] | Potency [5] | outcome [7] | Potency [8] | Potency [9] | Potency [10]

NCCCNCCSP(=O)(O)O
inactive: Potency [1] | Potency [2] | activity change, negative = inhibition [3] 3.17% [at 9.18 µM] | outcome [4] | activity change, negative = inhibition [5] 0.628% [at 12.6 µM] | outcome [7] | Potency [8] | Potency [9] | outcome [11] | Potency [10]

NC/C=C/C(=O)O
inactive: Potency [1] | Potency [2] | Potency [3] | outcome [4] | Potency [5] | outcome [7] | Potency [8] | Potency [9] | outcome [11] | Potency [10]

C[N+](C)(C)CCOC(N)=O
inactive: Potency [1] | Potency [2] | Potency [3] | outcome [4] | Potency [5] | outcome [7] | Potency [8] | Potency [9] | outcome [11] | Potency [10]

CN(C)CCN(Cc1cccs1)c1ccccn1
inactive: Potency [1] | Potency [2] | Potency [3] | outcome [4] | Potency [5] | outcome [7] | Potency [8] | Potency [9] | outcome [11] | Potency [10]

N[C@@H](COP(=O)(O)O)C(=O)O
inactive: Potency [1] | Potency [2] | Potency [3] | outcome [4] | Potency [5] | outcome [7] | Potency [8] | Potency [9] | Potency [10]

NC(=O)N1c2ccccc2C=Cc2ccccc21
inactive: Potency [1] | Potency [2] | Potency [3] | outcome [4] | Potency [5] | outcome [7] | Potency [8] | Potency [9] | Potency [10]

OCCN1CCN(CC/C=C2/c3ccccc3Sc3ccc(C(F)(F)F)cc32)CC1
inactive: Potency [1] | Potency [2] | outcome [4] | Potency [5] | outcome [6] | outcome [7] | Potency [8] | Potency [9] | outcome [11] | Potency [10]

C[C@]12CCC(=O)C=C1CC[C@@H]1[C@@H]2C(=O)C[C@@]2(C)[C@H]1CC[C@]2(O)C(=O)CO
inactive: Potency [1] | Potency [2] | Potency [3] | outcome [4] | Potency [5] | outcome [7] | Potency [8] | Potency [9] | outcome [11] | Potency [10]

CCCCCN(CCCCC)C(=O)C(CCC(=O)O)NC(=O)c1ccc(Cl)c(Cl)c1 (stereo not drawn)
inactive: Potency [1] | Potency [2] | Potency [3] | outcome [4] | Potency [5] | outcome [7] | Potency [8] | Potency [9] | Potency [10]
